Source: PubChem
BaF3 tox: parental Ba/F3 viability inhibition as JAK2V617F counter-screen; CellTiter-Glo ATP luminescence; inhibition, % at 5.6 µM; hit rate 1.1% among 220,000;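 active = inhibition above a per-campaign cutoff, the mean inhibition of all tested compounds plus 3 SD, cut at about 27% in these data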
APP 5UTR inh: APP translation inhibition | SH-SY5Y APP 5'UTR-luciferase reporter, luminescence | inhibition, % at 2 µM | hit rate 0.82% among 190,000;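 active = inhibition above a set limit, derived from the sample mean plus 3 SD, cut at about 45% in these data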
IEC-6 cytotox: IEC-6 cytotoxicity, counter-screen for KLF5 inhibitors. luminescence viability. inhibition, % at 5 µM. hit rate 0.78% among 290,000. AID 1825; in the data active = inhibition above about 22%
Ba/F3 V617F tox: lowers viability of Ba/F3 cells expressing EpoR and JAK2V617F | inhibition, % at 5.6 µM | ATP luminescence | AID 1446 | hit rate 1.1% among 220,000;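 active = inhibition above the campaign mean plus 3 SD over all tested compounds, cut at about 24% in these data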;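 note: cytokine-independent growth of Ba/F3 cells driven by EpoR plus mutant JAK2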
KLF5 inhibitor: suppresses KLF5 promoter-driven expression; DLD-1 KLF5 promoter-luciferase reporter, luminescence; inhibition, % at 5 µM; hit rate 0.23% among 290,000;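 active = inhibition above a per-plate limit of that plate's mean compound inhibition plus 3 SD, cut at about 60% in these data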;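 note: higher means less KLF5 promoter-driven luciferase light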
aSyn 5UTR inh: 5' untranslated region of α-synuclein, MLPCN primary screen. AID 1813. inhibition, % (tested at 7.5 µM). hit rate 0.82% among 300,000. alpha-synuclein 5'UTR reporter, inhibitor activity; in the data active = inhibition above about 60%;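 note: H4 neuroglioblastoma cells stably carrying SNCA 5'UTR luciferase fusion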
Each line names hits and unclear results; the compound was inactive in the other large screens. The list is not random: actives were taken first. Their share in the collection is about 2.2%.

O=C(c1ccc(F)cc1)N(C(=O)c1ccc(F)cc1)c1ncccn1	APP 5UTR inh 71
Cc1ccc(N2NC(C)(c3cccs3)NC2=S)cc1 (centres undefined)	none
CC(=O)/C=C/c1ccccc1O	none
COc1cccc(OC)c1C(=O)NCCOc1cc(C)cc(C)c1	none (no result: BaF3 tox, APP 5UTR inh, Ba/F3 V617F tox)
Cc1nnc(-c2ccccc2)c(=O)n1/N=C/c1c(O)ccc2ccccc12	APP 5UTR inh 60.9, aSyn 5UTR inh 83.1
Cc1cccn2c(=O)c3cc(C#N)c(=N)n(CCN4CCOCC4)c3nc12	APP 5UTR inh 47
CCCOc1ccc(Cc2c(O)nc(SC)[nH]c2=O)cc1	none (no result: BaF3 tox, APP 5UTR inh, Ba/F3 V617F tox)
CCC(C)N1CC(O)=C(c2nc3ccccc3[nH]2)C1=N (centres undefined)	BaF3 tox 90
O=C(NN=C1CCCCCC1)c1ccncc1	none (no result: BaF3 tox, APP 5UTR inh, Ba/F3 V617F tox, aSyn 5UTR inh)
CCCc1cc(=O)[nH]c(SCC(=O)N(CC)c2c(N)n(Cc3ccccc3)c(=O)[nH]c2=O)n1	none (no result: BaF3 tox, APP 5UTR inh, IEC-6 cytotox, Ba/F3 V617F tox, KLF5 inhibitor)
Cc1cc(C)c(S(=O)(=O)Nc2ccc3c(c2)CCC3)c(C)c1	none
Cc1ccc(N(C(=O)CNC(=O)c2ccco2)C(C(=O)NC2CCCCC2)c2cccnc2)cc1C (centres undefined)	none (no result: BaF3 tox, APP 5UTR inh, Ba/F3 V617F tox)
COc1cc(C2Nc3cccc4cccc(c34)N2)cc(OC)c1OC(C)=O	BaF3 tox 40
O=C1NCCn2ccc(=O)cc21	none (no result: APP 5UTR inh)
COc1ccc(C2=NN(C(=O)c3ccccc3)C(c3ccc(OC)c(OC)c3)C2)c(OC(C)=O)c1 (centres undefined)	none (no result: BaF3 tox, APP 5UTR inh, Ba/F3 V617F tox)
CCCCc1ccc(NC(=O)CSc2nnc(C)c(=O)n2N)cc1	none (no result: BaF3 tox, APP 5UTR inh, Ba/F3 V617F tox)
CCOC(=O)N/N=C/c1cn(Cc2ccc(Cl)cc2)c2ccccc12	aSyn 5UTR inh 70
CCN(CC)CCN1C(=O)/C(=C\c2ccc(Cl)c([N+](=O)[O-])c2)SC1=Nc1ccc(OC)cc1	aSyn 5UTR inh 74 (no result: BaF3 tox, APP 5UTR inh, Ba/F3 V617F tox)
COc1ccc(/C=C2\SC(=S)N(CCCC(=O)NNC(=O)c3ccccc3O)C2=O)cc1	APP 5UTR inh 65, aSyn 5UTR inh 75
COc1ccc(Cl)cc1C(=O)NNC(=O)COC(=O)CCN=C1NS(=O)(=O)c2ccccc21	none (no result: BaF3 tox, APP 5UTR inh, IEC-6 cytotox, Ba/F3 V617F tox, KLF5 inhibitor)
O=C(CS(=O)c1ccc(C(F)(F)F)cc1[N+](=O)[O-])Oc1ccccc1 (centres undefined)	BaF3 tox 48, Ba/F3 V617F tox 53
COc1ccc(CC2(CO)CCN(CC3=Cc4cc(Cl)ccc4OC3)CC2)cc1	BaF3 tox 38.7, Ba/F3 V617F tox 36.7
CCCCOc1ncnc2c1[nH]c1ccccc12	BaF3 tox 34.9
CC(C)Oc1ccc(C(=O)NCCCNC(=O)c2ccccn2)cc1	none (no result: BaF3 tox, APP 5UTR inh, Ba/F3 V617F tox)
COc1cc2c(cc1NC(=O)c1ccc(C)c([N+](=O)[O-])c1)oc1ccccc12	none
C/C(=N\NC(=O)C(c1ccccc1)c1ccccc1)c1ccccn1	APP 5UTR inh 69, aSyn 5UTR inh 80
Cc1cc(OCC(O)CN2CCc3ccccc3C2)ccc1Cl (centres undefined)	none (no result: BaF3 tox, APP 5UTR inh, Ba/F3 V617F tox)
COc1cccc(Sc2ccccc2/C=N/NC(N)=O)c1	APP 5UTR inh 65
CCCCC(=O)NC(c1cccs1)c1cc(Cl)c2cccnc2c1O (centres undefined)	APP 5UTR inh 72, aSyn 5UTR inh 80
Cc1cc(N)c2cc(NC(=O)/C=C/c3ccccc3Cl)ccc2n1	aSyn 5UTR inh 107 (no result: APP 5UTR inh)
Nc1ccccc1NC1=CC(=O)CC(c2ccco2)C1 (centres undefined)	none
COc1ccc(CCN(C)C2CCCN(S(=O)(=O)c3ccccc3F)C2)cc1OC (centres undefined)	none (no result: BaF3 tox, APP 5UTR inh, Ba/F3 V617F tox)
CC(C)OC(=O)/C(C#N)=C/c1cn(Cc2ccccc2)c2ccccc12	aSyn 5UTR inh 75
Cc1cccc2cc(CN(CC3CCCO3)C(=O)c3ccco3)c(=O)[nH]c12 (centres undefined)	none
CCCCCCCC(=O)N/N=C/c1ccc([N+](=O)[O-])o1	none
O=C(NN=C1CCCC1)c1n[nH]c2c1CCC2	APP 5UTR inh 94.0
O=c1cc(CSc2nnc(-c3cccs3)n2Cc2ccccc2)nc2sc3ccccc3n12	BaF3 tox 54.9, Ba/F3 V617F tox 43.0
CC(=O)c1c(C)[nH]c(C(=O)OCCOc2ccccc2)c1C	aSyn 5UTR inh 67
C=CCn1c(C)nnc1SCC(=O)Nc1nccs1	none (no result: BaF3 tox, APP 5UTR inh, Ba/F3 V617F tox)
CN(C)S(=O)(=O)n1cc(/C=C(\NC(=O)c2ccccc2Cl)C(=O)N2CCCC2)c2ccccc21	none (no result: BaF3 tox, APP 5UTR inh, Ba/F3 V617F tox)
Cc1[nH]n(C2=NCCS2)c(=O)c1N=Nc1cccc(C(F)(F)F)c1	APP 5UTR inh 53, aSyn 5UTR inh 67
CSc1cccc(CN2CCCC(CNC(=O)c3ccco3)C2)c1 (centres undefined)	none (no result: BaF3 tox, APP 5UTR inh, Ba/F3 V617F tox)
NC(=O)c1sc2nc3c(c(-c4ccc(Cl)cc4)c2c1N)CCCC3	aSyn 5UTR inh 66 (no result: APP 5UTR inh)
CN1CCN(S(=O)(=O)c2ccc(N3CCN(S(=O)(=O)/C=C/c4ccccc4)CC3)nc2)CC1	BaF3 tox 47
C[n+]1ccc(/C=C/c2ccccc2O)c2ccccc21	BaF3 tox 71, Ba/F3 V617F tox 58
CCN1C/C(=C\c2cccc([N+](=O)[O-])c2)C(=O)/C(=C/c2cccc([N+](=O)[O-])c2)C1	APP 5UTR inh 96 (no result: aSyn 5UTR inh)
Cc1cccc(-c2nc3cc(NC(=O)C4CCCO4)ccc3o2)c1 (centres undefined)	aSyn 5UTR inh 72.5
N#CCc1ccc(NC(=O)/C=C/c2ccc([N+](=O)[O-])o2)cc1	BaF3 tox 83, APP 5UTR inh 56, Ba/F3 V617F tox 94
CC(C)CC(=O)Nc1ccc(C(=O)CN2C(=O)NC3(CCOc4ccccc43)C2=O)cc1 (centres undefined)	none (no result: BaF3 tox, APP 5UTR inh, IEC-6 cytotox, Ba/F3 V617F tox, KLF5 inhibitor)
COc1ccc(-c2coc3cc4oc(=O)c5ccccc5c4cc23)cc1F	APP 5UTR inh 96, aSyn 5UTR inh 81
COc1cccc(COc2ccc3c(C)cc(=O)oc3c2)c1	none (no result: BaF3 tox, APP 5UTR inh, Ba/F3 V617F tox)
Oc1ccc(-c2n[nH]c(C(F)(F)F)c2-c2ccccc2)c(O)c1	BaF3 tox 78, Ba/F3 V617F tox 56
COc1cc2c(cc1NC(=O)C(C)N1CCN(S(=O)(=O)c3ccccc3[N+](=O)[O-])CC1)oc1ccccc12 (centres undefined)	APP 5UTR inh 93.3
CCN(C(=O)c1ccc2c(=O)n3c(nc2c1)CCCCC3)c1cc(OC)ccc1OC	none (no result: BaF3 tox, APP 5UTR inh, Ba/F3 V617F tox)
O=C(Nc1nc(-c2ccccn2)cs1)c1ccc([N+](=O)[O-])o1	BaF3 tox 88.9, Ba/F3 V617F tox 84.3 (no result: APP 5UTR inh)
Clc1ccc(C[n+]2cc(-c3ccccc3)n3c2CCC3)cc1Cl	BaF3 tox 71, Ba/F3 V617F tox 85
C/C(=N\NC(=O)c1cc(Br)ccc1O)c1ccccn1	none (no result: BaF3 tox, APP 5UTR inh, Ba/F3 V617F tox)
Clc1ccc2ccc3cccnc3c2n1	none (no result: BaF3 tox, APP 5UTR inh, Ba/F3 V617F tox)
CN1CCN(c2ccc([N+](=O)[O-])cc2C(=O)c2ccccc2)CC1	none
